Assay results taken from the supplement of paper PMC6555819.

Key:
Experiment in all cases: PBM binding z-score (relative to random genomic background probes); higher = stronger binding; sequences stand for … in GC…GCGATTGACAGCGTAGAATGAAGG
[1] = test system: PPARg:RXRa DBDmut IVT, anti-RXR (DBD mutation: RXRa K156A/R161A, NR concentration 270 nM, RXRa partner concentration 90 nM)
Outline: (§1)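 Ligand-free nuclear receptor dimers were applied to custom Agilent 4×180K protein-binding microarrays whose double-stranded probes carried direct-repeat seeds, single-nucleotide variants, half-site ablations and random human genomic background sequences in 34-nt variable regions. Incubation lasted 1 h. Binding z-scores were computed against the random background probes from regression-normalized fluorescence.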

[2] = test system: PPARg:RXRa IVT, anti-PPARg (NR concentration 270 nM, RXRa partner concentration 90 nM)
Outline: as §1

[3] = test system: PPARg DBDmut:RXRa IVT, anti-PPARg (DBD mutation: PPARg1 K132A/R137A, NR concentration 270 nM, RXRa partner concentration 90 nM)
Outline: as §1

[4] = test system: PPARg DBDmut IVT, anti-PPARg (DBD mutation: PPARg1 K132A/R137A, NR concentration 270 nM)
Outline: as §1

[5] = test system: PPARg homodimer (NR concentration 180 nM)
Outline: as §1

[6] = test system: PXR:RXRa (NR concentration 270 nM, RXRa partner concentration 90 nM)
Outline: as §1

[7] = test system: PXR homodimer (NR concentration 270 nM)
Outline: as §1

[8] = test system: RARa:RXR (NR concentration 270 nM, RXRa partner concentration 90 nM)
Outline: as §1

[9] = test system: RARa homodimer (NR concentration 270 nM)
Outline: as §1

[10] = test system: RARb homodimer (NR concentration 270 nM)
Outline: as §1

[11] = test system: RARg:RXRa (NR concentration 270 nM, RXRa partner concentration 90 nM)
Outline: as §1

[12] = test system: RARg homodimer (NR concentration 270 nM)
Outline: as §1

[13] = test system: RXRa DBDmut IVT, anti-RXR (DBD mutation: RXRa K156A/R161A, NR concentration 90 nM)
Outline: as §1

[14] = test system: RXRa homodimer (NR concentration 180 nM)
Outline: as §1

[15] = test system: THRa homodimer (NR concentration 90 nM)
Outline: as §1

[16] = test system: VDR homodimer (NR concentration 270 nM)
Outline: as §1

[17] = test system: THRa:RXRa (NR concentration 90 nM, RXRa partner concentration 90 nM)
Outline: as §1

[18] = test system: RARb:RXRa (NR concentration 270 nM, RXRa partner concentration 90 nM)
Outline: as §1

[19] = test system: VDR:RXRa (NR concentration 270 nM, RXRa partner concentration 90 nM)
Outline: as §1

Row | Sequence | PBM binding z-score [1] | PBM binding z-score [2] | PBM binding z-score [3] | PBM binding z-score [4] | PBM binding z-score [5] | PBM binding z-score [6] | PBM binding z-score [7] | PBM binding z-score [8] | PBM binding z-score [9] | PBM binding z-score [10] | PBM binding z-score [11] | PBM binding z-score [12] | PBM binding z-score [13] | PBM binding z-score [14] | PBM binding z-score [15] | PBM binding z-score [16] | PBM binding z-score [17] | PBM binding z-score [18] | PBM binding z-score [19]
1 | CAACCTAGGTCACGAAAGGTCAAAGTCGAATGAC | 5.05 | 6.58 | 1.6 | 1.91 | 4.46 | 7.28 | 2.49 | 6.93 | 1.71 | 6.02 | 7.91 | 8.53 | 2.31 | 8.43 | 2.77 | 3.44 |  |  | 
2 | CGAACTAAGTCATCCAGGACAGTGAATACATTGA | 1.12 | 0.862 | 0.763 | 1.05 | 0.291 | -0.153 | -0.248 | 0.371 | 0.476 | 0.33 |  | 0.549 | 0.248 | 0.264 | 1.1 | 0.0279 | 1.55 |  | 
3 | ATATGGAGGTTAAGGGTCATTCAGGTTGGTTCGC | 3.59 | 5.42 | 3.41 | 2.22 | 4.57 | 6.14 | 3.95 |  | 3.41 | 4.46 | 5.75 | 4.13 | 2.5 | 7.76 | 2.38 | 5.63 | 3.96 | 3.97 | 
4 | GCTTACGGGTCAAAGGTTATAGTATGAATAGAAT | 4.49 | 5.45 | 1.28 | 1.07 | 1.98 | 6.29 | 0.804 |  | 0.757 | 3.5 | 6.8 | 4.72 | 2.7 | 9.39 | 0.429 | 1.88 | 3.99 | 4.25 | 
5 | CGTCCAAGGTCAATGCAAGGTCAGTGAAAGCATT | 3.53 | 4.28 | 0.246 | 0.606 | 5.89 | 6.14 | 2.19 | 6.91 | 2.02 | 5.5 |  | 7.06 | 3.92 | 6.02 | 4.02 | 3.85 |  |  | 6.14
6 | CCTAGTGGGCCAAAGGTCATTGATTCCAATGCTC | 5.71 | 7.73 | 2 | 0.985 | 7.49 | 5.83 | 3.2 |  | 3.01 | 4.6 | 5.89 | 4.92 | 1.92 | 6.9 | 0.756 | 3.23 | 3.22 | 4.62 | 4.68
7 | CCTAGCAGGCCAATCGGGGTCACTCAAGGCTTGA | 2.04 | 3.14 | -0.484 | -1.21 | 3.42 | 6.01 | 1.7 | 6.08 | 0.0938 | 3.66 | 4.43 | 3.43 | 1.12 | 6.01 | 2.35 | 4 |  |  | 
8 | CAGACTAGGTCAAAGGTCAAAGTCGAGCCAACCA | 7.65 | 8.8 | 3.31 | 3.18 | 5.71 | 7.16 | 1.95 |  | 2.03 | 5.25 | 8.9 | 7.48 | 3.08 | 10.3 | 1.38 | 3.17 | 4.68 | 5.64 | 6.58
9 | AGTCAGAGTTCATCTAGGTAACGTAAGATATGCT | 0.73 | 2.55 | 1.05 | 0.893 | 1.46 | 5.25 | 9.2 |  | 1.13 | 3.28 | 4.7 | 4.79 | 4.9 | 4.73 | 0.225 | 7.13 | 3.14 | 4.3 | 
10 | CCTACTGGGCCAAAGGTCAGTGATTCCAATGCTC | 4.94 | 6.5 | 0.904 | -0.864 | 4.06 | 3.49 | 0.00567 |  | 1.82 | 4.33 | 4.71 | 4.48 | -0.00245 | 4.48 | 0.381 | 0.516 | 2.35 | 4.1 | 2.88
11 | CTCGAAAGGTCAGTTGAGGTGAGTATACGGATAA | 2.81 | 3.53 | 0.544 | 1.62 | 5.81 | 5.79 | 0.639 | 5.08 | 3.41 | 4.91 | 6.7 | 7.89 | 2.56 | 5.93 | 1.63 | 1.63 |  |  | 
12 | ATCGAAAGGTCGACGAGTTGAGTATACACCGTTT | 0.59 | 1.57 | 1.03 | 0.857 | 1.26 | 3.23 | 1.84 |  | 0.451 | 2.63 | 3.88 | 4.05 | 1.46 | 4.2 | -0.136 | 2.1 | 2.24 | 3.7 | 6.08
13 | CAATCTAGGTCACGAAAGGTCAAAGTCGAATGAC | 8.53 | 9.13 | 5.67 | 4 | 6.67 | 7.2 | 3.37 |  | 4.3 | 5.85 | 8.09 | 8.64 | 2.58 | 8.63 | 3.08 | 3.66 | 5.02 | 5.76 | 
14 | CGTCAAAGTTCAACTAATGTAACGTAAAGCACGC | 0.546 | 1.56 | 0.963 | 2.3 | 3.42 | 4.97 | 5.1 |  | 2.42 | 3.96 | 5.66 | 6.9 | 4.76 | 4.75 | 0.305 | 4.13 | 3.31 | 5.23 | 
15 | TAGCCTAGGTCATTCAGGGGCCAGAATAGAAAGC | 1.69 | 2.95 | -0.139 | 0.318 | 1.44 | 2.48 | 0.043 |  | -0.355 | 3.56 | 5.97 | 4.58 | 2.09 | 3.18 | 0.459 | 1.19 | 3.54 | 4 | 3.17
